From PubChem
Only some compounds are listed: those with a hit (about 18% of all), similar ones and a draw of the others.
TDP1 cell noCPT – qHTS for Inhibitors of human tyrosyl-DNA phosphodiesterase 1 (TDP1): qHTS in cells in absence of CPT | 15% of 420,000 active | DT40 Tdp1-/- hTDP1 cells, no CPT, ATP luminescence, 48 h | Potency, µM (doses to about 46.2 µM), most hits filed as inhibitors | AID 686978, 2013; also: nearly all actives have a fitted effect of over 55% in size
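Luminescent ATP content (CellTiter-Glo) served as the growth readout. Knockout chicken DT40 cells expressing human TDP1 were exposed to compounds without camptothecin for a minimum 48 hr at 37 °C.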
IL1B secr inh – inflammasome signaling inhibition, IL-1 beta readout; THP-1 LPS/ATP IL-1B secretion, AlphaLISA, 16 h; hits give low values; activity change, % at 57.5 µM; 4.7% of 360,000 active; in the data active = activity change below about -50%; inconclusive = mostly about -30% to -49%
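THP-1 cells pretreated 1 hr with compounds (up to 57.5 uM final), then stimulated with LPS (250 ng/mL final) plus ATP (1.25 mM final); secreted IL-1B measured by AlphaLISA after 16 hr, decreased signal indicating inhibition.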
TDP1 cell CPT – DT40-hTDP1 cell growth loss with CPT; chicken DT40 Tdp1-/-;hTDP1 cells + 20 nM CPT, ATP luminescence, 48 h; Potency, µM (top dose mostly 46.2 µM), actives largely listed as inhibitors; 12% of 420,000 active; AID 686979; also: nearly all actives have a fitted effect of over 55% in size
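Chicken DT40 Tdp1-/- cells complemented with human TDP1, 400 cells/well, exposed to compounds plus 20 nM camptothecin for at least 48 h at 37 C; viability read as ATP content by CellTiter-Glo luminescence.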
HepG2 tox – kills HepG2 cells in TGF-b inhibitor counter-screen; HepG2 CAGA-GFP viability, ATP luminescence, 18 h; Potency, µM (top dose mostly 46.1 µM), hits mostly cytotoxic; 0.76% of 410,000 active
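HepG2 CAGA-GFP cells (1000/well, DMEM with 1% FBS) received compound, then TGF-beta at 500 pg/mL final, and were incubated 18 hours at 37 degrees C. Viability was read by CellTiter-Glo luminescence. Media-only wells were set as complete cell-killing and DMSO as no toxicity.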
TGFb SMAD3 inh – inhibitors of TGF-b signaling; HepG2 CAGA-GFP TGF-b/SMAD3 reporter, GFP fluorescence, 18 h; TGF-beta stimulated, 500 pg/mL final; Potency, µM (series often up to 46.1 µM), hits mostly inhibitors; 1.2% of 410,000 active; AID 588855; also: nearly all actives have a fitted effect of over 65% in size
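Inhibition of TGF-beta-driven CAGA-GFP reporter expression in HEPG2 cells is measured by cellular GFP fluorescence after 18 h stimulation with 500 pg/mL recombinant TGF-beta in 1% FBS medium at 37 degrees C.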
TDP1 inh – TDP1 (human) enzyme inhibition | AID 485290 | Potency, µM (titrated, usually from 130 µM), usual class: inhibitors | Q9NUW8 | 0.28% of 350,000 active | recombinant TDP1, AlphaScreen DNA substrate cleavage; also: nearly all actives have a fitted effect of over 40% in size
Target sequence (Q9NUW8 whole entry, looked up): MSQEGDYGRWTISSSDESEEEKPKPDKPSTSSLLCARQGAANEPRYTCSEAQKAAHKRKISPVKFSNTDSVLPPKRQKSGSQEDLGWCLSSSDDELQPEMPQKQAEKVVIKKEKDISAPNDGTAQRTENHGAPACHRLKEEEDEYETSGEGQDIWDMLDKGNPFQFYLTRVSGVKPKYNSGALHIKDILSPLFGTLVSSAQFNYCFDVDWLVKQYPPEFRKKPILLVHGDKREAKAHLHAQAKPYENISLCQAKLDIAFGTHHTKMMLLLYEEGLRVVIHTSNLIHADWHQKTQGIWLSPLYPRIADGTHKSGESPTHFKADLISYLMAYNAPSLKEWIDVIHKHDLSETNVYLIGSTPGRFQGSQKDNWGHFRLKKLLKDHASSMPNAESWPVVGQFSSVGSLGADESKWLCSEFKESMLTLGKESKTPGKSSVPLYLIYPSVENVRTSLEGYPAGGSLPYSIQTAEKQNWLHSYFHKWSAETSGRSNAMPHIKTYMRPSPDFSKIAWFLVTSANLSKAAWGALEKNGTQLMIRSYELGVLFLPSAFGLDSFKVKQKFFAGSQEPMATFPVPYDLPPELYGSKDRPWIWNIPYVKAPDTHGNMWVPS
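Steps: enzyme plus compound, 15 min RT; add biotin/phosphotyrosine-FITC oligonucleotide (15 nM final), react 5 min; add donor/acceptor beads (10 ug/ml final), 10 min; read AlphaScreen. Tdp1 at 1 nM final.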
Large screens that a line does not name were inactive. Unless noted, calls follow the shape of the dose curve; as a rule, active = well fitted curve in the direction sought with a large enough effect; inconclusive = small, poorly fitted or top-dose-only effect, or another doubt; inactive = no such curve, though single readings can be large; an effect the other way counts as inactive or inconclusive.

COc1ccc(NC(=O)COC(=O)c2ccc(N3CCCC3=O)cc2)cc1	none
CCSc1nc2ccc(OC)cc2cc1C#N	none
CC(C)CCn1c(SCC(=O)N2CC(=O)Nc3ccccc32)nc2scc(-c3cccs3)c2c1=O	TDP1 cell noCPT inconclusive
Cc1ccc(Cn2cnc3ccccc32)cc1C	TDP1 cell noCPT 16µM, TDP1 cell CPT 13µM
CCOC(=O)C1(C(=O)OCC)NC(=O)CC1CC (stereo not drawn)	none (no result: TDP1 inh)
CCCc1[nH]nc2c1C(c1ccncc1)C(C#N)=C(N)O2 (stereo not drawn)	none
CC(=O)NC(c1ccccc1)c1nc(-c2csc3ccccc23)cs1 (stereo not drawn)	TDP1 cell noCPT inconclusive, TDP1 cell CPT inconclusive, TGFb SMAD3 inh inconclusive (no result: TDP1 inh)
O=C(Nc1ccc(-c2nc3ccc(NC(=O)c4cccs4)cc3[nH]2)cc1)c1cccs1	TDP1 cell noCPT 1.6µM, TDP1 cell CPT 1.6µM, TGFb SMAD3 inh inconclusive
Cn1nc(C(F)(F)F)c(C(=O)Nc2ccc(F)cc2F)c1Oc1cccc(Cl)c1	TDP1 cell noCPT inconclusive, TDP1 cell CPT inconclusive
CCOC(=O)c1sc(NC(=O)c2cc(-c3ccc(C)cc3)nc3ccccc23)c(C#N)c1C	TDP1 cell noCPT 16µM, TDP1 cell CPT 21µM, TGFb SMAD3 inh inconclusive
OCC1(Cc2ccccc2F)CCCN(CCc2ccccc2)C1 (stereo not drawn)	TDP1 cell noCPT inconclusive (no result: TDP1 inh)
CN1CCN(C(CNC(=O)C(=O)Nc2cccc(Cl)c2)c2ccc3c(c2)OCO3)CC1 (stereo not drawn)	TDP1 cell noCPT inconclusive, TDP1 cell CPT inconclusive, TGFb SMAD3 inh inconclusive (no result: IL1B secr inh)
Cc1ccc(CNC(=O)C2CCN(S(=O)(=O)c3cn(C)cn3)CC2)cc1	none (no result: IL1B secr inh)
Cn1cc(SCC(=O)N2CCN(c3ccccc3)CC2)c2ccccc21	TDP1 cell noCPT inconclusive, TDP1 cell CPT 20.6µM
COC(=O)C[C@H]1c2cc(C(F)(F)F)ccc2S(=O)(=O)N1C1CCCCC1	TDP1 cell noCPT inconclusive, TDP1 cell CPT inconclusive, TGFb SMAD3 inh inconclusive (no result: TDP1 inh)
COCCN1C(=O)c2ccccc2C(C(=O)NCc2ccco2)C1c1c[nH]c2ccccc12 (stereo not drawn)	none
Cc1ccc(C)c(NC(=O)C(CC(C)C)N2Cc3ccccc3C2=O)c1 (stereo not drawn)	TDP1 cell noCPT inconclusive, TDP1 cell CPT inconclusive (no result: IL1B secr inh)
Cc1cnc(NC(=O)CCc2ccccc2)s1	TDP1 cell noCPT 8.2µM, TDP1 cell CPT 16µM (no result: TDP1 inh)
CN(C)c1ccc(C(CNC(=O)c2ccc(C(C)(C)C)cc2)N2CCCC2)cc1 (stereo not drawn)	TDP1 cell noCPT 7.3µM, TDP1 cell CPT 13µM, TGFb SMAD3 inh inconclusive (no result: IL1B secr inh)
O=C1COc2ccc(-c3csc(-c4ccc(F)cc4)n3)cc2N1	TDP1 cell CPT inconclusive (no result: IL1B secr inh, TDP1 inh)
CC(C)C[C@H]1CNC(=S)N1C[C@H]1CCCN1C[C@H](Cc1ccc(O)cc1)N1C[C@H](Cc2ccccc2)N(CC2CCCCC2)C1=S	TDP1 cell noCPT 18µM, TDP1 cell CPT inconclusive, TGFb SMAD3 inh inconclusive (no result: TDP1 inh)
Cc1ccc(-c2csc(N(CCCN3CCOCC3)C(=O)c3ccco3)n2)cc1	TDP1 cell noCPT 21µM, IL1B secr inh -53, TDP1 cell CPT inconclusive, TGFb SMAD3 inh inconclusive
CC(C)C(c1nnnn1Cc1ccc2c(c1)OCO2)N1CCN(c2ccccc2)CC1 (stereo not drawn)	TDP1 cell noCPT 21µM
O=C(NCc1ccco1)Nc1cccc(-c2ccccc2)c1	TDP1 cell noCPT inconclusive, TDP1 cell CPT inconclusive (no result: TDP1 inh)
[2H]c1c([2H])c([2H])c(C(=O)c2sc(N3CCCCCC3)nc2-c2ccccc2)c([2H])c1[2H]	TDP1 cell noCPT 16µM, TDP1 cell CPT inconclusive, TGFb SMAD3 inh 14µM
O=C(CC1SC(=Nc2ccc(OC(F)F)cc2)N(CCN2CCOCC2)C1=O)Nc1ccc(F)cc1F (stereo not drawn)	TDP1 cell noCPT inconclusive, IL1B secr inh -63, TDP1 cell CPT inconclusive
CCOc1ccc(NC(=S)NC(=O)/C=C/c2ccco2)cc1	TDP1 cell noCPT 18.4µM, TDP1 cell CPT inconclusive (no result: TDP1 inh)
CN(c1ccc(O)cc1)S(=O)(=O)c1ccc2ccccc2c1	TDP1 cell noCPT inconclusive, IL1B secr inh -62.2
CCn1c(SCC(=O)Nc2nccs2)nnc1-c1ccc(S(=O)(=O)N2CCCCC2)cc1	TDP1 cell noCPT 16.4µM, TDP1 cell CPT inconclusive
